Assay results reported in PubChem BioAssay AID1479 (National Center for Advancing Translational Sciences (NCATS), 2009).
The whole screen tested about 280,000 compounds, of which about 820 (0.29%) were called active. Not shown: some 1% with an inconclusive outcome. Calls follow the shape of the dose curve; as a rule, active = well fitted curve in either direction with a large enough effect; inconclusive = small, poorly fitted or top-dose-only effect; inactive = flat fitted curve, though single readings scatter. The sample as a whole holds a higher share of actives than the screen did.

Assay: Total Fluorescence Counterscreen for Inhibitors of the Interaction of Thyroid Hormone Receptor and Steroid Receptor Coregulator 2
Conditions: TRb/SRC2 Texas Red total fluorescence interference; series mostly up to 106 µM; fluorescence change, negative = quenching: at the top concentration
Procedure, shortened: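 Human TRb ligand-binding domain at 0.6 uM with 20 nM Texas Red SRC2 peptide in Tris buffer containing 1 uM T3 and 5% DMSO, incubated with compound 5 h at ambient temperature. Total fluorescence (555/632 nm) calculated as parallel + 2 × perpendicular.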
% is scaled to controls: 0 for no effect and ±100 for the full control effect; potency is read from the fitted curve at half-maximal effect; tags tell the direction and shape of the fitted curve or compound fluorescence and quenching.

Row | Compound | fluorescence change, negative = quenching | Potency
1 | C[Si](C)(C)N[Si](C)(C)C | -1.52% [at 201 µM] (inactive) | –
2 | CCOc1cccc(C(=O)Nc2nnc(S(=O)(=O)N(C)c3ccc(C)cc3)s2)c1 | -11.7% (inactive) | –
3 | Cc1ccc(C)c(N2CCN(C(c3ccccc3)c3nnc(-c4ccccc4)o3)CC2)c1 (stereo unspecified) | 0.0308% (inactive) | –
4 | COc1cccc(CNC(=O)c2ccc3c(c2)sc2nc(-c4cccc(OC)c4)cn23)c1 | -4.52% (inactive) | –
5 | O=C(CCSCc1ccccc1F)N1CCN(c2ccc(Cl)cc2)CC1 | -2.62% (inactive) | –
6 | Cc1c(-c2nc(-c3ccc4c(c3)OCO4)no2)nnn1-c1ccc(Br)cc1F | 0.271% (inactive) | –
7 | Cn1c2ccccc2c(=O)c2c(O)cccc21 | -3.09% (inactive) | –
8 | CCOc1cc(NC(=O)c2ccco2)c(OCC)cc1NC(=O)COc1ccccc1 | 0.535% (inactive) | –
9 | CCOC(=O)c1ccc(NC(=O)c2csc3c2CCCCC3)cc1 | 0.898% (inactive) | –
10 | Cc1ccc(Cn2c(CNC(=O)Cc3cccc(C)c3)nc3cccnc32)cc1 | 0.294% (inactive) | –
11 | CCN(CC)c1nn2c(=O)c(C(=O)NCCc3ccccc3)cnc2s1 | -5.51% (inactive) | –
12 | Cn1c(=O)[nH]c(=O)c2c1nc(NCCc1ccccc1)n2Cc1ccc(F)cc1 | -0.664% (inactive) | –
13 | COc1ccccc1N1CCN(c2ncnc3onc(-c4ccc(F)cc4)c23)CC1 | -4.64% (inactive) | –
14 | COc1ccc(N2CCN(c3nc(-c4ccccc4F)nc4ccccc34)CC2)cc1 | 0.258% (inactive) | –
15 | CN(Cc1ccccc1)C(=O)CCS(=O)(=O)c1cc(Br)cc2c1N(C(=O)C1CC1)CC2 | -2.08% (inactive) | –
16 | CCn1cc2nc(SCc3cccc(F)c3)n(CCc3ccccc3)c(=O)c2n1 | -0.462% (inactive) | –
17 | CCn1c(=O)cc(OCC(=O)Nc2cc(Cl)c(OC)cc2OC)c2ccccc21 | -3.2% (inactive) | –
18 | N#C/C(=C/c1ccc(N2CCOCC2)o1)C(=O)N1CCOCC1 | – | 44.7 µM [fluorescent] (active)

Row | Compound | fluorescence change, negative = quenching | Potency
19 | Cc1cccc(-n2ccnc2SCC(=O)Nc2cccc3ccccc23)c1C | -1.04% (inactive) | –
20 | CCOc1ccccc1CNC(=O)C1CCCN(S(=O)(=O)c2ccc3c(ccn3C)c2)C1 (stereo unspecified) | -5.05% (inactive) | –
21 | COC(=O)c1ccc(CSc2nncn2C)cc1 | 0.728% (inactive) | –
22 | CCOC(=O)c1cccc(NC(=O)c2cc(S(=O)(=O)N3CCCC(C)C3)cn2C)c1 (stereo unspecified) | 0.77% (inactive) | –
23 | COc1ccc2c(c1)C=CC1(O2)N(CCO)c2ccccc2C1(C)C (stereo unspecified) | – | 50.1 µM [fluorescent] (active)
24 | CCc1ccccc1NC(=O)CSc1nc(C)c(C(=O)Nc2ccccc2)c(-c2ccc(Cl)cc2)c1C#N | 1.72% (inactive) | –
25 | COC(=O)c1ccc(NC(=O)CCc2c(C)nc3c(c(C)nn3-c3ccc(C)cc3)c2C)cc1 | -1.65% (inactive) | –
26 | Cn1c(SCC(=O)N2CCCc3ccccc32)ncc(C(=O)Nc2ccc(F)cc2)c1=O | 0.932% (inactive) | –
27 | Cc1oc2ccc(O)c(CN3CCC(C)CC3)c2c1C(=O)Nc1ccccc1 | -29.7% (inactive) | –
28 | CCOCCCNC(=O)c1c(NC(=O)Cc2coc3ccc(C)cc23)sc2c1CCC2 | – | 35.5 µM [quencher] (active)
29 | CCn1c2ccccc2c2cc(NC(=O)COc3ccc(C)cc3C)ccc21 | -2.08% (inactive) | –
30 | CCOC(=O)c1ccc(NC(=O)CCS(=O)(=O)c2ccc(C)cc2)cc1 | -1.98% (inactive) | –
31 | CC(C)(C)OC(=O)N1CCC(c2c(C(=O)NCc3ccccn3)cnn2-c2ccc(F)cc2)CC1 | -1.16% (inactive) | –
32 | COc1ccc(CCC(=O)NCc2ccc3c(c2)CCN3C(=O)c2ccc(F)cc2)cc1 | -12.6% (inactive) | –
33 | c1ccc(CNc2ncnc3[nH]ncc23)cc1 | -2.45% (inactive) | –
34 | CCCSc1ncc(Cl)c(C(=O)Nc2sc3c(c2C(=O)NCCOC)CCCC3)n1 | – | 0.1 µM [quencher] (active)
35 | C=Cc1ccc(Cn2c(C(=O)O)c(CNC3CCCC3)c3ccc(C)cc32)cc1 | -1.04% (inactive) | –
36 | CC(C)CCCCCOC(=O)CS | -0.794% [at 201 µM] (inactive) | –
